# Inconclusive results are not listed. A number with no mark means an inactive call. Active and inactive are the calls of the source. Calls follow the shape of the dose curve; as a rule, active = well fitted inhibition curve with a large enough effect; inconclusive = small, poorly fitted or top-dose-only effect; inactive = flat fitted curve, though single readings scatter.
# Test system: NIH3T3
# Test: Cytotoxic Profiling of Annotated Libraries Using Quantitative High-Throughput Screening (AID 1296008); also: nearly all actives have a fitted effect of over 60% in size
# Conditions: Five cell lines viability, CellTiter-Glo ATP luminescence, 48-72 h; max response: stronger effect = lower value
# Method in brief: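 Cytotoxicity was measured as CellTiter-Glo ATP luminescence, read after 10 min at room temperature. Compound treatment of the cells lasted 48 or 72 hr at 37 degrees Celsius in a qHTS format.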
# % is scaled to controls: 0 for no effect and ±100 for the full control effect; potency is read from the fitted curve at half-maximal effect.
Compound,max response [%],Potency
CCC(O)(C(=O)OCc1ccccc1NC(=O)CCC(=O)O)C(C)O (stereo not given),-2.36,–
O=C(O)c1cc(-c2c(-c3ccccc3)nn3ccccc23)n[nH]c1=O,-3.95,–
CC(=O)NCC(=O)N1C2CCC1c1cc(Nc3ncc(C(F)(F)F)c(NC4CCC4)n3)ccc12 (stereo not given),–,1.3 µM (active)
C=CC(=O)Nc1cc(Nc2ncc(Cl)c(-c3c[nH]c4ccccc34)n2)c(OC)cc1N(C)CCN(C)C,–,5.8 µM (active)
Cc1ccc(S(=O)(=O)Cc2nc(-c3ccc(C(=O)NCc4cccnc4)cc3)oc2C)cc1,–,0.0731 µM (active)
COC(=O)c1ccc(OC(CO)C(O)c2ccc(O)c(OC)c2)c(OC)c1 (stereo not given),-1.03,–
OC/C=C/C=C/[C@H]1Cc2cc(O)cc(O)c2O1,1.57,–
O=C(O)Cc1ccc2oc(-c3ccc(NC(=O)/C=C/c4ccc(Br)cc4)c(F)c3)nc2c1,1.97,–
CC(C)=CCC[C@](C)(O)[C@H]1CC[C@]2(C)[C@@H]1[C@H](O)CC1[C@@]3(C)CC[C@H](O)C(C)(C)C3[C@@H](O[C@@H]3O[C@H](CO)[C@@H](O)[C@H](O)[C@H]3O[C@@H]3OC[C@@H](O)[C@H](O)[C@H]3O)C[C@]12C (stereo not given in full),1.41,–
C[C@@H]1O[C@@H](O[C@H]2[C@H](O[C@H]3[C@H](O[C@H]4CC[C@@]5(C)C(CC[C@]6(C)C5CC=C5[C@@H]7CC(C)(C)CC[C@]7(C(=O)O[C@@H]7O[C@H](CO)[C@@H](O[C@@H]8O[C@@H](C)[C@H](O)[C@@H](O)[C@H]8O)[C@H](O)[C@H]7O)CC[C@]56C)C4(C)C)OC[C@H](O)[C@@H]3O)O[C@H](CO)[C@@H](O)[C@@H]2O)[C@H](O)[C@H](O)[C@H]1O (stereo not given in full),0.585,–
